Structures are written as SMILES. Values joined by “and” are separate entries in the source; they are usually repeats but may differ in a detail not shown here. Equal entries are not always repeated. Compounds without any hit were thinned out: in the full panel of roughly 83,000, 20% have a hit.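 Assay: single dose, 48 h. Readout: percent growth (0 = no net growth; negative = cell death). Active: <10.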 Active and inactive are the calls of the source.

The test system of the assay is MDA-MB-468 breast. In words: NCI-60 one-dose screen, 48 h (100 = growth as untreated, 0 = no growth, -100 = all killed). Conditions: 10 µM unless noted.
Turning to `CNC(=O)c1cc(Oc2ccc3c(c2)sc2nc(-c4cc(OC)c(OC)c(OC)c4)cn23)ccn1`, the growth was 4.35% (active).

`COc1cc(-c2ccc3c(c2)NC(=O)/C3=C\c2ccc[nH]2)ccc1O`: the growth was 16.6% (inactive).

`O=C(CCCSc1nc(-c2ccc(Cl)cc2)cc(-c2ccc(Cl)cc2)n1)NO`: the growth is -49.5% (active).

`Cc1nnc(-c2cc3c(ccc4ccccc43)oc2=O)c2cn(-c3ccc(Cl)cc3)nc12`: the growth is 96.4% (inactive).

As to `COc1ccc(-c2cc(-c3nnc(SC/C(=N\O)c4ccccc4)n3-c3ccccc3)c3ccccc3n2)cc1`, the growth was 107% (inactive).

For `COc1cc(-c2nn(-c3cccc(NC(=O)CCN4CCN(C)CC4)c3)cc2-c2ccncc2)ccc1Cl`, the growth is 18.2% (inactive).

Consider `O=c1[nH]cnc2c1C(c1ccc(Br)cc1)c1sc3c(F)cccc3c1O2` (stereo not given), for which the growth was 105% (inactive).

With `COc1cc(-c2ccc(N=Nc3ccc4c(S(=O)(=O)O)ccc(N)c4c3O)c(OC)c2)ccc1N=Nc1ccc2c(S(=O)(=O)O)ccc(N)c2c1O`, the growth was 120% (inactive).

As to `O=C(NCc1ccco1)C1CCN(S(=O)(=O)c2ccc(Cl)cc2)CC1`, the growth is 56.2% (inactive).

Consider `CCCCC(O)Cn1ncc(C(=O)OCC)c1NC(=O)NCc1ccccc1C(F)(F)F` (stereo not given), for which the growth is 98.7% (inactive).

In the case of `Cc1cccc[n+]1CCC[n+]1ccccc1C`, the growth is 103% (inactive).

For `O=S(=O)(Nc1ccc(-c2nc(-c3cccc(O)c3)c(-c3ccnc(Br)c3)[nH]2)cc1)c1ccccc1`, the growth was -3.6% (active).

`Clc1ccc(/C=N\N2CCCCCC2)cc1`: the growth is 106% (inactive) and 122% (inactive).

Consider `Cn1cc(-c2nc(-c3c[nH]c4c(Cl)nccc34)cs2)c2cc(F)ccc21`, for which the growth was 1.89% (active).

Regarding `Cc1cc(O)cc(O)c1N=NC1=NCCS1`, the growth was 109% (inactive).

Consider `COc1cccc(C(=O)OCCn2nc3c4c(cccc42)C(=O)c2ccccc2-3)c1O`, for which the growth is 24.9% (inactive).

Consider `COC(=O)c1nc(-c2ccccc2)oc1S(=O)(=O)N1CCN(c2cccc(Cl)c2)CC1`, for which the growth was 46.6% (inactive).

As to `OCC1OC2C(NC(=S)N2c2ccccc2)C(O)C1O` (stereo not given), the growth is 94.6% (inactive).

`CCCCS(=O)(=O)Oc1ccc(-c2nc(C)c(C(=O)OCC)s2)cc1C=O`: the growth was 52.1% (inactive).

As to `CC/C(=N\N=C(/CC)c1ccc(Br)cc1)c1ccc(Br)cc1`, the growth was 110% (inactive).

For the molecule `CN(C)c1ccc2nc3ccc(=O)cc-3sc2c1`, the growth is 15% (inactive) and 29.5% (inactive).

As for `CCOC(=O)[C@@H]1[C@H](c2ccccc2)[C@H]([N+](=O)[O-])[C@H](c2cn(-c3ccccc3)nc2C)N1Cc1ccccc1`, the growth was 82.9% (inactive).

As to `O=C(N/N=C/c1ccc(Cl)cc1)c1ccc(Cc2n[nH]c(=O)c3cccnc23)cc1`, the growth was 89.8% (inactive).

For the molecule `CC(=O)N(O)c1ccc(/C=C/c2ccccc2)cc1`, the growth was -63.5% (active).

In the case of `Cc1ncc(C(=O)Nc2ccc(CN3CCN(C)CC3)c(C(F)(F)F)c2)cc1C#Cc1cnc(N)c2cnccc12`, the growth is -6.82% (active).

Take `COc1cc(-c2csc(NC(=O)c3cc(C(F)(F)F)cc(C(F)(F)F)c3)n2)cc(OC)c1OC`: the growth was 6.71% (active).

Turning to `COc1cc(C2C=C(c3ccc(Cl)c(Cl)c3)N=C3SC(C)=CN32)cc(OC)c1OC` (stereo not given), the growth was 62.5% (inactive).

As to `Cc1ccc(-c2cc(-c3cccnc3)[nH]c(=O)c2C#N)cc1`, the growth is 106% (inactive).

Turning to `COc1ccc(N=Nc2cc(OC)c(OC)c(OC)c2)cc1`, the growth was 80.9% (inactive).

In the case of `O=C(c1ccccc1)N(CCc1ccc(Cl)cc1)C(=S)N(C(=O)c1ccccc1)c1ccccc1`, the growth is 36% (inactive).

`O=C(Nc1ccc2ccccc2c1)c1cc2ccccc2cc1O`: the growth was 123% (inactive).

As for `Cc1[nH]c(C(=O)Nc2ccc(S(=O)(=O)N3CCCCC3)cc2OCCOCCOCCOCCOCCOCCOCCOCCOCCOc2cc(S(=O)(=O)N3CCCCC3)ccc2NC(=O)c2[nH]c(C)c3c2CCCCC3=O)c2c1C(=O)CCCC2`, the growth is -11.1% (active).

For the molecule `Nc1nc2ccc(-c3nc4ccc5[nH]ncc5c4c4c3CCCC4)cc2s1`, the growth was 112% (inactive).

As for `COc1ccc(/C=C2\CCCC3=C2NC(C)=NC3c2ccc(OC)c(OC)c2)cc1OC` (stereo not given), the growth is -10.3% (active).

Consider `Oc1cccc2ccc(N/N=C/c3cc(CN4CCCCC4)c(O)c4ncccc34)nc12`, for which the growth was -26.3% (active).

Turning to `O=C(NNc1nc2cc(F)ccc2n2cncc12)c1cnccn1`, the growth was 31.7% (inactive).

As for `COc1cccc(/C=C(/C)c2ccc3cccc(OC)c3[o+]2)c1O`, the growth was 95.9% (inactive).

Regarding `O=C/C=C/c1ccc([N+](=O)[O-])cc1`, the growth was 108% (inactive).

`O=C(NN(C(=O)c1ccccc1)c1cccs1)c1ccccc1`: the growth is 103% (inactive).

For `Cc1nn(-c2nc3ccccc3[nH]2)c2c1C(c1ccc(OCc3ccc(F)cc3)cc1)CC(=O)N2` (stereo not given), the growth is 65.3% (inactive).

Source of the values: PubChem BioAssay (NCI).
